Reference: PubChem BioAssay AID624170 (National Center for Advancing Translational Sciences (NCATS), 2012)
The campaign covered roughly 410,000 compounds. About 850 (0.21%) were called active. Roughly 2% stayed inconclusive and do not appear here. The sample holds actives, similar compounds and a random draw of the others, so the mix is not that of the screen. The call rests on the fitted dose curve; in most records, active means well fitted inhibition curve with a large enough effect; inconclusive means small, poorly fitted or top-dose-only effect, or another doubt; inactive means no such curve, though single readings can be large or run the other way.

The molecules below were run against Glutaminase kidney isoform, mitochondrial (Homo sapiens) (UniProt O94925) (assay: qHTS for Inhibitors of Glutaminase (GLS)). Conditions: GLS enzymatic activity, qHTS titration; series mostly up to 45.5 µM.
Sequence of Glutaminase kidney isoform, mitochondrial (Homo sapiens) (O94925 whole entry, looked up, canonical isoform): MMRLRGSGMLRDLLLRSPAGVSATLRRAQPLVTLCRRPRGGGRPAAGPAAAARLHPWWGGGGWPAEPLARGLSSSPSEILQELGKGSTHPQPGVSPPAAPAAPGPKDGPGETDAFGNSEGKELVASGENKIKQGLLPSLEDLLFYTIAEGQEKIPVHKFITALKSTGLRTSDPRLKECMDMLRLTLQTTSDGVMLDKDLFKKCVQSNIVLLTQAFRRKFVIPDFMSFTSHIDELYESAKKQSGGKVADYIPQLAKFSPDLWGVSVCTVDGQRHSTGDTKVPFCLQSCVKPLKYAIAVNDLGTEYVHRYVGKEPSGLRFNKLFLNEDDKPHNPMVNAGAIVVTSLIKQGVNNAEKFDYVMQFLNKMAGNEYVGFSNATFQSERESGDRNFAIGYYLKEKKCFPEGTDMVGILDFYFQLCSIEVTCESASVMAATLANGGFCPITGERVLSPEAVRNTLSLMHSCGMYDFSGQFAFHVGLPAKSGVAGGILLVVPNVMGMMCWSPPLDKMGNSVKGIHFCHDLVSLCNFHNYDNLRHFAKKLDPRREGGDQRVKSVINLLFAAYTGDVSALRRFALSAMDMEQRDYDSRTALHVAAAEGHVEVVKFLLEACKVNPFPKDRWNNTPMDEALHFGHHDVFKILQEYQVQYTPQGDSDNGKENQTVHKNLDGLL
Outline: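 Enzyme dispensed in phosphate buffer (45 mM, pH 8.2, 0.02% Tween-20), compounds pinned in, then 1 mM L-glutamine solution and the glutamate oxidase–HRP–Amplex Red mix added; fluorescence read immediately and again after 30 min at room temperature.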
Potency means the concentration at half of the fitted maximal effect.

Potency, inactive:
C[C@H]1C[C@H]2[C@@H]3CCC4=CC(=O)C=C[C@]4(C)[C@@H]3C(=O)C[C@]2(C)[C@@]1(O)C(=O)CO, CCOC(=O)c1sc(NC(=O)/C=C/c2ccc(C(C)C)cc2)c(C(=O)OCC)c1C, CCC(C)[C@@H](N)C(=O)O (stereo partly drawn), COc1ccc(/C(O)=C2/C(=O)C(=O)N(CCCN(C)C)C2c2ccccc2)cc1OC (stereo not drawn), CC(=O)Oc1ccccc1C(=O)Nc1ncc([N+](=O)[O-])s1, COc1cccc(CC(=O)N2CCCC(CCC(=O)N3CCN(c4ccccn4)CC3)C2)c1 (stereo not drawn), CCOC(=O)C1Nc2ccc(C(F)(F)F)cc2C2C=CCC12 (stereo not drawn), COc1ccc(OC)c(-c2noc(N3CCN(c4cc(Cl)ccc4C)CC3)n2)c1, C/C=C1\C2C=C(C)CC1(N)c1ccc(=O)[nH]c1C2 (stereo not drawn), CCOc1cc2[nH]c(=S)n(Cc3ccc(C(=O)N4CCN(C)CC4)cc3)c(=O)c2cc1OCC, CN(C)CCCSc1ccccc1NC(=O)/C=C/c1ccccc1, NCCCCC(N)C(=O)O (stereo not drawn), COc1ccc(C2=NOC3(CC(=O)N(c4ccc(Cl)cc4)C3=O)C2)c(OC)c1 (stereo not drawn), CC(=O)c1ccc(S(=O)(=O)NCCC(=O)N2CCN(c3ccccn3)CC2)cc1, Cc1ccc(NC(=O)c2cc(S(=O)(=O)NCCC3=CCCCC3)ccc2F)cc1C, COc1cc2c(cc1OC)CC(=O)N(CCCN(C)C[C@H]1Cc3cc(OC)c(OC)cc31)CC2, CC1(C)OC2CO[C@]3(COS(N)(=O)=O)OC(C)(C)OC3C2O1 (stereo partly drawn), O=C(CCCCn1c(=O)c2ccccc2n(CC(=O)Nc2cccc(C(F)(F)F)c2)c1=O)NCc1ccc2c(c1)OCO2, CC(=O)O[C@]1(C(C)=O)CC[C@@H]2[C@@H]3C=C(C)C4=CC(=O)CC[C@@]4(C)[C@H]3CC[C@]21C

Potency, active:
CC(C)(C)C1C/C(=C/c2ccco2)C(=O)/C(=C/c2ccco2)C1 (stereo not drawn) 22.4 µM, C=CC1=C(C(=O)O)N2C(=O)[C@@H](NC(=O)/C(=N/OCC(=O)O)c3csc(N)n3)[C@H]2SC1 12.6 µM, Oc1ccc(/C=N/Nc2ccc(C(F)(F)F)cn2)cc1O 11.2 µM, COc1ccccc1Cn1c(=S)[nH]c2cc(C(=O)N3CCN(C)CC3)ccc2c1=O 12.6 µM
